Screening data from PubChem.
Lassa entry inh: qHTS for Inhibitors of binding or entry into cells for Lassa Virus; hit rate 1.2% among 300,000; AID 540256, 2011; Potency, µM (titrated, usually from 37.9 µM), for the others: at the top dose activity change, negative = inhibition, usual class: inhibitors; Lassa virus pseudotype entry inhibition, cell reporter; calls by dose curve; tested in HEK293 cells; further: potency means the concentration at half of the fitted maximal effect; nearly all actives have a fitted effect of over 50% in size
FMDV inh: High Throughput Screening for Foot and Mouth Disease Virus Antivirals | AID 1159524, 2015 | Potency, µM (titrated, usually from 57.9 µM), for inactives: at the highest dose activity change, negative = inhibition, usual class: inhibitors | FMDV antiviral cell-based qHTS | hit rate 1.2% among 410,000; calls by dose curve; tested in HEK293T cells; further: read-out not given here; potency means the concentration at half of the fitted maximal effect; nearly all actives have a fitted effect of over 45% in size
Marburg entry inh: qHTS for inhibitors of binding or entry into cells for Marburg Virus | Potency, µM (doses to about 37.8 µM), for the others: at the highest dose activity change, negative = inhibition, usual class: inhibitors | Marburg virus pseudotyped entry inhibition, cell reporter | hit rate 1.8% among 300,000; calls by dose curve; tested in HEK293 cells; further: potency means the concentration at half of the fitted maximal effect
HCMV inh: qHTS Assay for inhibitors of the human cytomegalovirus (HCMV). HFF cells, HCMV-luciferase reporter, 72 h; stronger effect = lower value. activity change, negative = inhibition, % at 57.5 µM. hit rate 4.5% among 410,000; in the data active means activity change below about -60%; inconclusive means no clear call, values can overlap the other calls; inactive means above about -39%
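After 16 h attachment at 37C, HFF cells received test compound and HCMV-luciferase (1 PFU/cell); reporter luminescence read 72 h later, data normalized against buffer-only and known inhibitor Salinomycin.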
HCV inh: qHTS Assay for Inhibitors of Hepatitis C Virus (HCV) | hit rate 3.4% among 340,000 | Huh7.5.1 HCVcc-Cre infection, luciferase reporter, 44 h | Potency, µM (series often up to 41.8 µM), for the others: top-dose activity change, negative = inhibition, hits mostly inhibitors; active means well fitted inhibition curve with a large enough effect; inconclusive means small, poorly fitted or top-dose-only effect, or another doubt; inactive means no such curve, though single readings can be large or run the other way; further: potency means the concentration at half of the fitted maximal effect
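Compounds are dispensed onto cells plated 4 h earlier at 1,000 per well, with HCVcc-Cre virus (about 0.5 moi) added next. Following 44 h of culture, luminescent signal is measured for 15 sec after 15 min with substrate at room temperature.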
The depositor's hits bear a star; ? = inconclusive; nt = not tested or not shown; [ ] = remark or other dose. Most compounds without a hit are left out; they make up all but 7.9% or so of the library. On the % scale 0 is the no-effect control and ±100 the full control effect.

SMILES	Lassa entry inh	FMDV inh	Marburg entry inh	HCMV inh	HCV inh
COC(=O)C1=C(C(=O)OC)[C@@H]2N(C)c3ccccc3[C@@]23CCC(=O)N(CCCOC(C)C)C3=N1	nt	nt	-10%[14.2 µM]	nt	nt
CC(C)(C)c1ccc(-n2ncc3c2CCCC3NC(=O)CN2CCCC2=O)cc1 (stereo not drawn)	?	?	4%	-67*	10µM*
Cn1c(-c2cccnc2)cc2cnc(Nc3ccc(OC(F)(F)F)cc3)cc21	nt	nt	nt	-60*	nt
C=C1CCC[C@]2(C)C[C@H]3OC(=O)C(CN[C@@H](C)c4ccccc4)[C@H]3CC12 (stereo partly drawn)	?	-24%	?	-64*	?
COC1=CC2C(=O)C([C@@H]3c4ccccc4C[C@]23C)C1(O)c1cccc(OC)c1 (stereo partly drawn)	nt	nt	4%[14.2 µM]	nt	nt
O=C(N=Nc1c(O)[nH]c2ccc(Br)cc12)c1cc(-c2cccs2)nc2ccccc12	0%	?	-8%[46.1 µM]	-61*	?
COc1cc(/C=C2\SC(=O)N(Cc3ccc(F)cc3)C2=O)cc([N+](=O)[O-])c1O	?	-10%	?	-76*	-6%
O=C(Cn1c(=O)c2sccc2n(Cc2ccc([N+](=O)[O-])cc2)c1=O)NCCc1ccccc1	?	?	?	-73*	?
CC(NC(=O)c1ccco1)c1nnc2n1CCN(Cc1ccc(N3CCCC3)cc1)CC2 (stereo not drawn)	nt	4%	nt	nt	nt
Cc1ccc(NCc2nc3ccccc3n2C)c(C)c1	?	-1%	2.5µM*	37	18%
Cc1ccccc1N1C(=O)CC1(C#N)c1ccc(OCc2ccccc2)cc1 (stereo not drawn)	10µM*	-8%	?	-85*	-29%
Oc1ccccc1	nt	nt	nt	-21	nt
Cc1nn(CC(=O)NCc2ccc(N(C)C)cc2)c(=O)c2nn(-c3ccccc3)c(C)c12	2%[46.1 µM]	-18%	nt	3	nt
COc1cccc(NC(=O)COC(=O)c2c3c(nc4ccccc24)CCC(C)C3)c1 (stereo not drawn)	18µM*	32µM*	7.3µM*	-25	2µM*
CCN(CC)C(=O)Cn1c(C)c(/C=C/c2cc[n+](C)cc2)c2ccccc21	nt	5%	nt	-3	12%
CCc1ccccc1NC(=O)CSc1ccsc1[N+](=O)[O-]	16%	?	-1%	-66*	?
COc1ccccc1/C=C/C1(C(=O)NC2CCCC2)CC(=O)N1c1ccc(C)cc1 (stereo not drawn)	-28%	-21%	?	-98*	?
C(=N\Nc1nncc2ccccc12)/c1ccccn1	1.1µM*	?	?	-98*	3.2µM*
COc1ccc(OCCN2CCC(C(=O)NC(c3ccccc3)c3ccc4ccccc4n3)CC2)cc1 (stereo not drawn)	nt	-4%	nt	nt	nt
CCOc1cc2nc(-c3ccc(OC)c(OC)c3)nc(N3CCOCC3)c2cc1OC	?	?	2.5µM*	53	?
Cc1cccc(-c2nn(-c3ccccc3)cc2C(=O)Nc2cccc(S(=O)(=O)NC3=NCCC3)c2)c1	-1%	56%	-23%	-17	-32%
O=C(O)c1cc([N+](=O)[O-])c(Sc2nc3ccccc3[nH]2)c([N+](=O)[O-])c1	nt	-7%	nt	82	6%
Cc1cc(SCC(=O)Nc2ccc(O)cc2)n2nc(C)c(-c3ccccc3)c2n1	-4%	-24%	-28%[46.1 µM]	-62*	?
Cc1cc(NS(=O)(=O)c2ccc(NC(=O)COc3ccc(Cl)cc3)cc2)nc(C)n1	-5%[46.1 µM]	41%	-2%[46.1 µM]	-4	nt
Cc1nn(Cc2ccc(Cl)cc2)c(C)c1NC(=O)C(c1ccccc1)c1ccccc1	1%	-10%	?	-64*	?
SMILES	Lassa entry inh	FMDV inh	Marburg entry inh	HCMV inh	HCV inh
COc1ccc(Br)cc1S(=O)(=O)NNC(=O)c1c(C)nc2ccccn12	10%	-19%	-4%[46.1 µM]	-38	13%
Cc1cc(=O)n2nc(N3CCC(C(=O)Nc4ccc(C)c(Cl)c4)CC3)sc2n1	1%[46.1 µM]	-17%	1%[46.1 µM]	-4	nt
Cc1cc(NC(=O)CSc2nc3cc(C(=O)NCCCOC(C)C)ccc3c(=O)n2Cc2ccco2)no1	?	-15%	?	-84*	7.1µM*
CCn1c(C(=O)NCc2ccc(F)cc2)cc2oc3ccccc3c21	?	0%	3.5µM*	-69*	nt
COc1cccc(C(=O)Nc2ccccc2C(=O)OCc2cc(=O)n3nc(C4CC4)sc3n2)c1	-4%[46.1 µM]	-4%	nt	9	nt
CCOc1ccccc1N(CC(=O)Nc1ccccc1Br)S(=O)(=O)c1ccccc1	nt	-20%	nt	-63*	nt
C=CCc1c(C)nc2nc(SCC(=O)Nc3ccccc3CC)nn2c1C	2%[46.1 µM]	-7%	nt	-29	nt
CCn1cc(C(=O)NCCCO)c(=O)c2cc(F)c(N3CCN(C)CC3)cc21	nt	-9%	nt	19	6%
CCc1cc2c(nc1CC)CCN(CCC(C)=NO[C@H](C)c1cn([C@H](CO)Cc3ccccc3)nn1)C2	nt	nt	-16%[14.2 µM]	nt	nt
COc1ccc(/C=C/C(=O)O)cc1OC	-3%	2%	10%	nt	2%
CC(=O)N1CCN(c2ccc(N)cc2)CC1	nt	-12%	nt	-74*	nt
COC(=O)c1ccc(OCC2c3cc(OC)c(OC)cc3CCN2C(=O)c2ccccc2F)cc1 (stereo not drawn)	?	-38%	nt	14	nt
O=C(CSC1=NNC(c2ccccn2)S1)Nc1ccc(C(F)(F)F)cc1 (stereo not drawn)	?	-15%	?	-75*	-2%
COc1cc(CN2CCCC(c3nc(-c4ccncc4)ncc3-c3ccccc3)C2)ccc1O (stereo not drawn)	nt	-10%	nt	nt	nt
COC(=O)c1ccc(-n2ccnc2)cc1	0%	-8%	-1%[46.1 µM]	-28	15%
Cn1c(=O)n(C)c2cc(N3CCOCC3)c(NS(=O)(=O)c3ccc(Br)cc3)cc21	-8%[46.1 µM]	-22%	20%[46.1 µM]	-5	nt
Cc1cc(NC(=O)c2ccc([N+](=O)[O-])o2)ccc1NC(=O)c1ccco1	nt	-7%	nt	-85*	?
COc1ccc(-c2nc3scc(CCNS(=O)(=O)c4cccc(C(C)=O)c4)n3n2)cc1	-9%[46.1 µM]	34%	nt	51	nt
Cc1ccc2c(c1)=N/C(=N\c1[nH]c(O)c3ccccc13)N=2	nt	22%	nt	13	nt
CCCCOc1ccc(C(=O)NCCS(=O)(=O)N2CCN(c3ccccc3OC)CC2)cc1	?	14µM*	nt	-26	nt
CCOc1ccc(-c2nc3c(s2)CCc2onc(-c4ccc(OC)cc4)c2-3)cc1	nt	-15%	nt	-60*	9%
OCCCn1c(C2CCCN2c2nc(-c3ccc(Cl)cc3)cs2)nc2cc(Cl)c(Cl)cc21 (stereo not drawn)	nt	-19%	nt	0	?
CN1CCc2c(sc3c2C(=O)NC(c2ccc(C(C)(C)C)cc2)N3)C1 (stereo not drawn)	14%[46.1 µM]	-6%	7%[46.1 µM]	10	nt
COc1cc2c(C#Cc3cccnc3)c(-c3ccsc3)oc(=O)c2cc1OC	nt	-17%	nt	-33	6.3µM*
Cc1c(C(=O)Nc2cnn(C(C)(C)C(=O)NCc3ccco3)c2)oc2ccccc12	nt	nt	nt	35	nt
CCSC1(SCC)N=C(N)C2(C#N)C(c3ccccc3)NC3=C(CCC3)C12C#N (stereo not drawn)	1%	-5%	-8%	-37	2%
Cc1cccc(NC(=O)NCCn2c(=O)oc3ccc(C)cc32)c1	-18%[46.1 µM]	-2%	2%[46.1 µM]	-19	nt
COc1ccc(CN2CCOc3ccc(CN4CCCCC4CO)cc3C2)c(OC)c1 (stereo not drawn)	nt	-2%	nt	nt	nt
